Mcl1 Bid PPI: disrupts binding of human Mcl-1 to Bid peptide. Q07820. TR-FRET Mcl-1/Bid-Dy647 peptide binding, 1536-well. inhibition, % at 21.7 µM. hit rate 0.97% among 220,000;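 active = compounds that cut the binding signal by more than half at the single screening dose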;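 also: His-tagged Mcl-1 with europium anti-His antibody binding Bid BH3 peptide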
Target sequence (Q07820 whole entry, looked up): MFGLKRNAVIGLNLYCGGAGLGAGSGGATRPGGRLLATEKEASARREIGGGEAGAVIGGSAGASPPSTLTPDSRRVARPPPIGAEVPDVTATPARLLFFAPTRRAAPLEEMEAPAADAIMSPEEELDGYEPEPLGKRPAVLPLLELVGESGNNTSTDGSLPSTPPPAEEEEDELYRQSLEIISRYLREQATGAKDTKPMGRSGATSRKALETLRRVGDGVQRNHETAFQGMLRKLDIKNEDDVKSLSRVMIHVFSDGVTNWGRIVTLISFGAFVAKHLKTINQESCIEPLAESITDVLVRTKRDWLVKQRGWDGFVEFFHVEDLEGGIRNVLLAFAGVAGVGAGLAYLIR
Bcl-xL primary: inhibitors of human Bcl-xL. Q07817. GST-Bcl-xL / FITC-Bim BH3 peptide fluorescence polarization. inhibition, % at 10.9 µM. hit rate 0.7% among 320,000;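 active = inhibition above the mean of all tested compounds plus 3 SD, cutoff set per campaign, cut at about 30% in these data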;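 also: inhibitors lower millipolarization by displacing the labeled peptide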
Target sequence (Q07817 whole entry, looked up): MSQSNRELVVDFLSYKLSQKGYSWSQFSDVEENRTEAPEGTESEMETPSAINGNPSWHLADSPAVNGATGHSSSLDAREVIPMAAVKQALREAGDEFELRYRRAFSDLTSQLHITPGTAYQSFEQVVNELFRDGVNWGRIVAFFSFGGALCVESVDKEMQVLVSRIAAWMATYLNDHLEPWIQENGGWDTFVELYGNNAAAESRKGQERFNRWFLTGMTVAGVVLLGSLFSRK
GLD-1 TGE inh: GLD-1-TGE RNA interaction inhibition (C. elegans); Q17339; hit rate 0.44% among 320,000; inhibition, % at 5.96 µM; purified GLD-1 + fluorescein TGE RNA, fluorescence polarization;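 active = percent inhibition above a per-plate cutoff, the plate mean of test compounds plus 3 SD, cut at about 30% in these data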
Mcl-1 Bim block: inhibitors of Bim-Mcl-1 interaction, human. Bead-based flow cytometry, Bim peptide-Mcl-1 binding. inhibition, % at 10 µM. hit rate 0.1% among 190,000. AID 1009; in the data active = inhibition above about 40%
Mcl1 Noxa PPI: disrupts binding of human Mcl-1 to Noxa peptide. inhibition, % at 21.7 µM. TR-FRET Mcl-1/Noxa peptide binding, 2 h. Q07820. hit rate 1.5% among 220,000;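 active = compounds that cut the protein-peptide binding signal by more than 50% relative to plate controls in a single-dose test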;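 also: His-tagged Mcl-1 with rhodamine Noxa BH3 peptide and terbium anti-His antibody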
MCL1 BIM primary: disrupts human MCL1 binding to BIM-BH3 peptide. inhibition, % at 10.9 µM. GST-MCL1 / FITC-Bim-BH3 fluorescence polarization. Q07820. hit rate 0.68% among 320,000;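 active = inhibition above the mean inhibition of all tested compounds plus 3 SD, set per campaign, cut at about 40% in these data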;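 also: higher means more loss of mP so more displacement of Bim peptide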
Bcl-xL conf: Bcl-xL (human) inhibition, MCL1 counter-screen confirmation. hit rate 54% among 1,700. GST-Bcl-xL / FITC-Bim BH3 peptide FP binding. inhibition, % at 10.9 µM. shares compounds with MCL1 BIM primary;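 active = inhibition above a cutoff equal to the mean inhibition of all tested compounds plus 3 SD, cut at about 30% in these data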
MCL1 BIM confirm: MCL1-BIM-BH3 interaction inhibition, confirmation; shares compounds with MCL1 BIM primary; hit rate 61% among 1,700; GST-MCL1 / FITC-Bim-BH3 fluorescence polarization; inhibition, % at 10.9 µM;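 active = inhibition above the average of all tested compounds plus 3 SD, cut at about 40% in these data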
Hits are given with their value. Shown are actives, neighbours in structure and some others; about 2.3% of the full set was active somewhere.

Results for CCCC[n+]1ccc(-c2nc3ccc([N+](=O)[O-])cc3[nH]2)cc1 ?
Mcl1 Bid PPI: inactive; Bcl-xL primary: inactive; GLD-1 TGE inh: inactive; Mcl-1 Bim block: inactive; Mcl1 Noxa PPI: inactive; MCL1 BIM primary: inactive

What do the screens show for `COC(=O)C1=C(C)N(Cc2ccco2)C(=O)N[C@@H]1c1ccco1`?
Bcl-xL primary: inactive; GLD-1 TGE inh: inactive; MCL1 BIM primary: inactive

Results for CCN1CCc2nc3sc(C(=O)Nc4cccnc4Cl)c(N)c3cc2C1 ?
Bcl-xL primary: 46; GLD-1 TGE inh: inactive; MCL1 BIM primary: 54; Bcl-xL conf: inactive; MCL1 BIM confirm: inactive

Results for O=C1C(C=Nc2ccccc2O)=C(O)c2ccccc21 ?
Mcl1 Bid PPI: inactive; Bcl-xL primary: inactive; GLD-1 TGE inh: inactive; Mcl-1 Bim block: inactive; Mcl1 Noxa PPI: inactive; MCL1 BIM primary: inactive

Results for O=C(O)c1cccc(S(=O)(=O)N(Cc2ccccc2)c2ccc(Cl)cc2)c1 ?
Bcl-xL primary: inactive; GLD-1 TGE inh: inactive; MCL1 BIM primary: inactive

How did COCCCNS(=O)(=O)c1cc2c3c(c1)C(C)C(=O)N3CCC2 (stereo unspecified) do in these assays?
Bcl-xL primary: inactive; GLD-1 TGE inh: inactive; MCL1 BIM primary: inactive

What do the screens show for `COc1cccc(-c2cc(C(=O)Nc3nc4ccccc4s3)c3ccccc3n2)c1`?
Mcl1 Bid PPI: inactive; Bcl-xL primary: inactive; GLD-1 TGE inh: inactive; Mcl-1 Bim block: inactive; Mcl1 Noxa PPI: inactive; MCL1 BIM primary: inactive

What do the screens show for `O=C(O[C@@H]1OC2COC(=O)c3cc(O)c(O)c(O)c3-c3c(cc(O)c(O)c3O)C(=O)O[C@@H]([C@H]1O)[C@@H]2O)c1cc(O)c(O)c(O)c1`?
Mcl1 Bid PPI: inactive; Bcl-xL primary: 61.8; GLD-1 TGE inh: inactive; Mcl-1 Bim block: inactive; Mcl1 Noxa PPI: 113.1; MCL1 BIM primary: 91.2; Bcl-xL conf: 74.0; MCL1 BIM confirm: 87.4

How did CCOC(=O)[C@@H]1[C@H]2COc3ccccc3[C@H]2N2C(=O)N(c3ccc(Cl)cc3)C(=O)[C@@]12C do in these assays?
Bcl-xL primary: inactive; GLD-1 TGE inh: inactive; MCL1 BIM primary: inactive

Results for COc1ccc(NC(=O)CN(C)C(=O)c2cc3c(s2)CCC3)cc1 ?
Bcl-xL primary: inactive; GLD-1 TGE inh: inactive; MCL1 BIM primary: 74.4; Bcl-xL conf: inactive; MCL1 BIM confirm: 70.9

How did O=C(O)C(c1ccccc1)N1C(=O)/C(=C\c2ccc(O)c(O)c2)SC1=S (stereo unspecified) do in these assays?
Bcl-xL primary: inactive; GLD-1 TGE inh: inactive; MCL1 BIM primary: 69.8; Bcl-xL conf: 63.3; MCL1 BIM confirm: 88.4

How did O=C(NCCO)Nc1ccc2nsnc2c1 do in these assays?
Mcl1 Bid PPI: inactive; Bcl-xL primary: inactive; GLD-1 TGE inh: inactive; Mcl-1 Bim block: inactive; Mcl1 Noxa PPI: inactive; MCL1 BIM primary: inactive

How did O=C1/C(=N\S(=O)(=O)c2cccs2)C([n+]2cccc(Cc3ccccc3)c2)=C([O-])c2ccccc21 do in these assays?
Mcl1 Bid PPI: inactive; Bcl-xL primary: active; GLD-1 TGE inh: 179; Mcl1 Noxa PPI: inactive; MCL1 BIM primary: active; Bcl-xL conf: active; MCL1 BIM confirm: active

How did O=C1c2ccccc2N2C(=O)c3ccccc3C2N1Cc1ccccc1 (stereo unspecified) do in these assays?
Mcl1 Bid PPI: inactive; Bcl-xL primary: inactive; GLD-1 TGE inh: inactive; Mcl1 Noxa PPI: inactive; MCL1 BIM primary: inactive

Results for O/N=C(\c1ccccc1)C(O)c1ccccc1 (stereo unspecified) ?
Bcl-xL primary: inactive; GLD-1 TGE inh: inactive; MCL1 BIM primary: inactive

How did CCN(CC)c1ccc2c(c1)CCCN2 do in these assays?
Mcl1 Bid PPI: inactive; Bcl-xL primary: 105; GLD-1 TGE inh: 90; Mcl-1 Bim block: inactive; Mcl1 Noxa PPI: 69; MCL1 BIM primary: 128; Bcl-xL conf: inactive; MCL1 BIM confirm: inactive

Results for CC(C)(C)c1cc[n+](-c2[nH]c(=O)sc2/C=N/NC([S-])=Nc2ccccc2)cc1 ?
Mcl1 Bid PPI: inactive; Bcl-xL primary: 177; GLD-1 TGE inh: 160; Mcl1 Noxa PPI: inactive; MCL1 BIM primary: 197; Bcl-xL conf: 161; MCL1 BIM confirm: 189

What do the screens show for `O=C(CSc1nc2ccccc2c(=O)[nH]1)Nc1ccccc1C(F)(F)F`?
Bcl-xL primary: inactive; GLD-1 TGE inh: inactive; MCL1 BIM primary: inactive

What do the screens show for `COc1ccc(NC(=O)COc2cccc(C(F)(F)F)c2)cn1`?
Bcl-xL primary: 71; GLD-1 TGE inh: 61; MCL1 BIM primary: 70; Bcl-xL conf: 82; MCL1 BIM confirm: 92

What do the screens show for `COc1cccc(/C=N/NC(=O)c2ccc(CN3c4cccc5cccc(c45)S3(=O)=O)cc2)c1`?
Mcl1 Bid PPI: inactive; Bcl-xL primary: inactive; GLD-1 TGE inh: inactive; Mcl-1 Bim block: inactive; Mcl1 Noxa PPI: inactive; MCL1 BIM primary: inactive

How did Cc1sc2cc3c(c(C(=O)c4ccccc4)[n+]2c1C)-c1cccc2cccc-3c12 do in these assays?
Mcl1 Bid PPI: inactive; Bcl-xL primary: inactive; GLD-1 TGE inh: inactive; Mcl-1 Bim block: inactive; Mcl1 Noxa PPI: inactive; MCL1 BIM primary: inactive

Results for CCn1c(SC(C)C(=O)O)nc2sc3c(c2c1=O)CCC3 (stereo unspecified) ?
Mcl1 Bid PPI: inactive; Bcl-xL primary: inactive; GLD-1 TGE inh: inactive; Mcl-1 Bim block: inactive; Mcl1 Noxa PPI: 67; MCL1 BIM primary: 44; Bcl-xL conf: inactive; MCL1 BIM confirm: 52

What do the screens show for `COc1ccc(C(C)=O)cc1COC(=O)c1c(C)noc1C`?
Mcl1 Bid PPI: inactive; Bcl-xL primary: inactive; GLD-1 TGE inh: inactive; Mcl-1 Bim block: inactive; Mcl1 Noxa PPI: inactive; MCL1 BIM primary: inactive

Results for O=C1Nc2ccccc2SC(c2ccccc2)C1O (stereo unspecified) ?
Mcl1 Bid PPI: 63; Bcl-xL primary: inactive; GLD-1 TGE inh: inactive; Mcl-1 Bim block: inactive; Mcl1 Noxa PPI: 104; MCL1 BIM primary: 63; Bcl-xL conf: inactive; MCL1 BIM confirm: 91

Results for N#C/C(=C\c1cc(O)c(O)c(O)c1)C(N)=O ?
Mcl1 Bid PPI: inactive; Bcl-xL primary: inactive; GLD-1 TGE inh: inactive; Mcl1 Noxa PPI: inactive; MCL1 BIM primary: 53; Bcl-xL conf: inactive; MCL1 BIM confirm: inactive

What do the screens show for `CN1CC=C2C(C#N)=C(N)C(C#N)(C#N)C(c3ccsc3)C2C1` (stereo unspecified)?
Mcl1 Bid PPI: inactive; Bcl-xL primary: 105.9; GLD-1 TGE inh: 70.2; Mcl-1 Bim block: inactive; Mcl1 Noxa PPI: inactive; MCL1 BIM primary: 117.4; Bcl-xL conf: inactive; MCL1 BIM confirm: inactive

What do the screens show for `COc1ccc(-c2csc(NC(=O)C3CC(=O)N(Cc4ccco4)C3)n2)cc1` (stereo unspecified)?
Mcl1 Bid PPI: inactive; Bcl-xL primary: inactive; GLD-1 TGE inh: inactive; Mcl-1 Bim block: inactive; Mcl1 Noxa PPI: inactive; MCL1 BIM primary: inactive

Results for CC1(OC(=O)C2CCCC2)C(=O)C=C2C=C(c3ccsc3)N(CC3CC3)C=C2C1=O (stereo unspecified) ?
Mcl1 Bid PPI: inactive; Bcl-xL primary: inactive; GLD-1 TGE inh: inactive; Mcl1 Noxa PPI: inactive; MCL1 BIM primary: inactive

What do the screens show for `O=C1NN(c2cccc(Br)c2)C(=O)/C1=C\c1ccc(O)cc1`?
Bcl-xL primary: inactive; GLD-1 TGE inh: inactive; MCL1 BIM primary: inactive
